Screening data as filed in PubChem.
KAT2A inh: qHTS Assay for Inhibitors of GCN5L2; GCN5L2 HAT assay, ThioGlo1 CoA-SH fluorescence; AID 504327, 2011; Potency, µM (doses to about 58.9 µM), usual class: inhibitors; Histone acetyltransferase KAT2A (Homo sapiens), Q92830; 390,000 compounds, 0.21% hits
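GCN5L2 (20nM final) in 50mM HEPES, 0.1mM EDTA pH 7.5, 0.01% Tween-20 was preincubated 15 min at room temperature with compound, then given ThioGlo1 (50uM), H3(1-25) peptide (75uM) and acetyl-CoA (70uM); CoA-thiol fluorescence (Ex340/Em540) was read at 0 and 20 min.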
TDP1 inh: qHTS Assay for Inhibitors of Tyrosyl-DNA Phosphodiesterase (TDP1); recombinant TDP1, AlphaScreen DNA substrate cleavage; Potency, µM (doses to about 130 µM), actives largely listed as inhibitors; 350,000 compounds, 0.28% hits; Tyrosyl-DNA phosphodiesterase 1 (Homo sapiens), Q9NUW8; further: nearly all actives have a fitted effect of over 40% in size
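AlphaScreen read-out: signal falls as enzyme removes the 3' tyrosine-FITC from a 5'-biotinylated DNA oligo (15 nM, 5 min, RT). Enzyme was E. coli-made recombinant Tdp1 at 1 nM, exposed to compound for 15 min beforehand; beads 10 ug/ml, 10 min.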
VDR inh: Inhibitors of the vitamin D receptor (VDR): qHTS; Vitamin D3 receptor (Homo sapiens), P11473; VDR-SRC2-3 peptide fluorescence polarization, 2 h; Potency, µM, usual class: inhibitors; 400,000 compounds, 0.93% hits
Target sequence (P11473 whole entry, looked up): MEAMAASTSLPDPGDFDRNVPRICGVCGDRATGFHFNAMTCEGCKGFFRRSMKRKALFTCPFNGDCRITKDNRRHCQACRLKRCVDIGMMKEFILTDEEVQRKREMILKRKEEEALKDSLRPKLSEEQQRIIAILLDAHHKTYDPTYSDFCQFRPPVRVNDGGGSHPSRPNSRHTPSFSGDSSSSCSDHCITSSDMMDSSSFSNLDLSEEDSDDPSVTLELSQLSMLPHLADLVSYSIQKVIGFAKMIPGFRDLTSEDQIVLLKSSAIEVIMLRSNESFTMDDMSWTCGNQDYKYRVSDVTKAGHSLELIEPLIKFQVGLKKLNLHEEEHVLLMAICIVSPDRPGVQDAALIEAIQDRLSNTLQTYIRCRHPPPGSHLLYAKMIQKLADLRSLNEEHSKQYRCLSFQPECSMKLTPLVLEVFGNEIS
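Compounds are added to VDR with labelled SRC2-3 coactivator peptide and held 2 h at room temperature. Inhibition of the VDR–peptide interaction is then read as a change in fluorescence polarization.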
PLK1 PBD block: qHTS for Inhibitors of PLK1-PDB (polo-like kinase 1 - polo-box domain): Primary Screen. Serine/threonine-protein kinase PLK1 (Homo sapiens), P53350. Plk1 PBD binding of FITC phosphopeptide, fluorescence polarization. Potency, µM, hits mostly inhibitors. 360,000 compounds, 2.8% hits. AID 720504, 2013; further: series mostly up to about 57 µM; nearly all actives have a fitted effect of over 65% in size
TDP1 cell noCPT: qHTS for Inhibitors of human tyrosyl-DNA phosphodiesterase 1 (TDP1): qHTS in cells in absence of CPT; 420,000 compounds, 15% hits; DT40 Tdp1-/- hTDP1 cells, no CPT, ATP luminescence, 48 h; Potency, µM (series often up to 46.2 µM), most hits filed as inhibitors; further: nearly all actives have a fitted effect of over 55% in size
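Growth of hTDP1-complemented DT40 Tdp1-knockout cells is measured by ATP luminescence after at least 48 hr compound exposure at 37 °C, with DMSO substituting for the 20 nM CPT used in the parallel screen.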
DT40 TDP1 CPT: qHTS for Inhibitors of human tyrosyl-DNA phosphodiesterase 1 (TDP1): qHTS in cells in presence of CPT; 420,000 compounds, 12% hits; chicken DT40 Tdp1-/-;hTDP1 cells + 20 nM CPT, ATP luminescence, 48 h; AID 686979, 2013; Potency, µM (top dose mostly 46.2 µM), usual class: inhibitors; further: nearly all actives have a fitted effect of over 55% in size
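Chicken DT40 Tdp1-/- cells stably complemented with human TDP1 were seeded at 400 cells/well in medium containing 20 nM camptothecin, exposed to pin-transferred compounds, and grown at 37 °C for at least 48 hr. Viability was read as ATP luminescence.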
A number is an active result; 0 = inactive; ? = inconclusive; - = no result shown; [ ] = another dose, or the depositor's remark. Rows were chosen to be rich in hits. Some 18% of all compounds tested hit in one or more screens of this group. The call rests on the fitted dose curve; in most records, active means well fitted curve in the direction sought with a large enough effect; inconclusive means small, poorly fitted or top-dose-only effect, or another doubt; inactive means no such curve, though single readings can be large; an effect the other way counts as inactive or inconclusive.

SMILES	KAT2A inh	TDP1 inh	VDR inh	PLK1 PBD block	TDP1 cell noCPT	DT40 TDP1 CPT
Cc1ccc(CN2Cc3ccc(Br)cc3-n3nncc3C2)cc1	-	-	-	0	?	?
CC[n+]1c(SC)ccc2cc(OC)ccc21	0	0	0	0	16µM	?
CN[C@@H](C)Cc1ccccc1	-	-	-	-	0	0
COc1cccc(NC(=O)N2CCc3nc(Nc4ccc(C(C)C)cc4)ncc3C2)c1	-	-	-	0	?	26µM
COC(=O)C1=C(c2ccc(-c3ccccc3)c(F)c2)C[C@@H]2CC[C@H]1N2C(=O)N1CCOCC1	0	0	0	0	1.3µM	1.2µM
Nc1c(Cl)c(Cl)c(Cl)c(Cl)c1Cl	-	-	-	-	0	0
Cc1ccc(OCCn2cccc2/C=C2/C(=O)NC(=O)N(Cc3ccco3)C2=O)cc1	0	0	0	2.67µM	0	0
CCCNC(=O)Cn1cnc2sc(C(=O)N3CCC4(CC3)OCCO4)c(C)c2c1=O	0	0	0	0	0	0
O=c1c2ccccc2nc(-c2ccccc2)n1-c1cccc(O)c1	0	0	0	0	?	?
CC1CCC(NC(=O)c2cc3c(=O)n(C)c4ccccc4c3n2C)CC1 (stereo not given)	0	0	0	0	?	9.2µM
CCOC(=O)c1ccc(NC(=O)N2CC3CC(C2)c2cccc(=O)n2C3)cc1 (stereo not given)	0	0	0	0	0	0
COc1ccc(NC(=O)CN2C(=O)C(C)N=C(c3ccccc3F)c3cc(Cl)ccc32)c(OC)c1 (stereo not given)	0	0	0	-	?	?
Cc1c(C(=O)N2CCC3(CC2)OCCO3)sc2ncnc(N3CCN(c4ccccn4)CC3)c12	0	0	0	0	16µM	21µM
Cc1ccc2c(c1)CC1(CN2C)C(=O)NC(=O)N(C(C)C)C1=O (stereo not given)	0	0	0	?	?	18µM
COC(=O)c1c2[n+](cc3cc(OC)c(OC)cc13)CCc1cc(OC)c(OC)cc1-2	-	-	0	0	20.6µM	18.4µM
CCN(CC)C(=O)c1ccc(NC(=O)c2cccc(C(F)(F)F)c2)cc1	0	0	0	0	?	0
CCOc1ccc(CCNC(=O)c2cnc3sc(N4CCCC4)nn3c2=O)cc1	0	0	0	-	2.3µM	6.5µM
CC1CCN(C(=O)N2c3ccccc3Sc3ccccc32)CC1	0	0	0	0	?	?
O=S1(=O)OCCC(c2ccccc2)N1Cc1ccccc1 (stereo not given)	0	-	0	0	0	?
NC(=O)c1c(NC(=O)c2ccc(S(=O)(=O)N(CCCl)CCCl)cc2)sc2c1CCCCC2	0	0	0	0	15µM	10µM
Cc1cccc(OP(=O)(NCc2ccccc2)Oc2cccc(C)c2)c1	0	0	0	0	26µM	?
CCc1cccc(NC(=O)CN2C(=O)CN=C(c3ccccc3F)c3cc(Cl)ccc32)c1	0	0	0	-	?	?
Cc1ccc(OCC(=O)N2CCN(CCc3ccncc3)CC2)cc1C	0	0	0	-	0	0
CC(=O)O[C@@]12CO[C@@H]1C[C@H](O)[C@@]1(C)C(=O)[C@H](O)C3=C(C)[C@@H](OC(=O)[C@H](O)[C@@H](NC(=O)c4ccccc4)c4ccccc4)C[C@@](O)([C@@H](OC(=O)c4ccccc4)C12)C3(C)C (stereo not given in full)	0	-	0	0	0.21µM	0.033µM
OCCOCCO	0	0	0	0	0	0
SMILES	KAT2A inh	TDP1 inh	VDR inh	PLK1 PBD block	TDP1 cell noCPT	DT40 TDP1 CPT
Cc1cccc(CN2C(=O)CN=C(c3ccccc3)c3ccccc32)c1	0	0	0	-	5.8µM	5.8µM
BrCC(Br)(Br)Br	0	0	0	0	?	9.2µM
Clc1ccc(-c2nc3ccc(Cl)cn3c2CN2CCOCC2)cc1	0	0	0	0	23.1µM	?
Cc1nc(-c2ccc(-c3ccc(C(=O)N4CCc5cc6c(cc54)C4(CCN(C)CC4)CO6)cc3)c(C)c2)no1	-	0	-	-	6µM	7.5µM
CCc1ccc(CN2CCN(Cc3cc(Br)ccc3O)CC2)cc1	0	0	0	0	?	0
Cc1ccc(/C=C2/C(=O)NC(=O)N(CC3CCCO3)C2=O)s1 (stereo not given)	0	0	?	5.97µM	?	0
Cc1ccc(S(=O)(=O)N2Cc3ccccc3-n3nncc3C2)cc1	-	-	0	0	?	?
